From PubChem BioAssay (NCATS)
Inconclusive results are not listed. Activity calls are given as the source filed them. Unless noted, calls follow the shape of the dose curve; as a rule, active = well fitted curve in the direction sought with a large enough effect; inconclusive = small, poorly fitted or top-dose-only effect, or another doubt; inactive = no such curve, though single readings can be large; an effect the other way counts as inactive or inconclusive.

Experiments:
[1] = qHTS assay for measurement of the activity of small molecule inhibitors on Zika virus induced Caspase-3 activity in human iPSC derived neural progenitor cells (hNPCs) (AID 1224857); also: nearly all actives have a fitted effect of over 65% in size
How it was run: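 Human iPSC-derived neural progenitor cells pretreated 1 hr with compounds, then infected with Zika virus (2 FFU/cell) for 6 hours at 37 C. Caspase-3/7 measured by Caspase-Glo luminescence; % inhibition calculated from induction scaled to uninfected (0%) and infected (100%) wells.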

[2] = qHTS assay for measurement of the activity of small molecule inhibitors on Zika virus induced Caspase-3 activity in human astrocytoma cells (AID 1224859)
How it was run: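 SNB-19 astrocytoma cells, 250/well, pretreated 1 h with compounds, then Zika virus at 2 FFU/cell for 6 h at 37 C; Caspase-Glo 3/7 luminescence after 30 min; percent inhibition normalised to uninfected and infected controls.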

[3] = qHTS assay to identify small molecule inhibitors of chordoma cells - UCH-2 (AID 1259356); also: potency is read from the fitted curve at half-maximal effect
[4] = P-glycoprotein substrates identified in KB-8-5-11 adenocarcinoma cell line, qHTS therapeutic library screen (AID 1346987); also: nearly all actives have a fitted effect of over 65% in size; also: potency is read from the fitted curve at half-maximal effect
How it was run: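 In this qHTS, P-gp-rich KB-8-5-11 cells received library compounds across a concentration range. Viability was quantified by luminescence after 72 h at 37 degree C.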

[5] = NS1 protein of Zika virus - qHTS assay to identify small molecule inhibitors in human HEK 293 cells (AID 1347053); also: nearly all actives have a fitted effect of over 55% in size
How it was run: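 Compound-treated (1 h pre-infection) HEK 293 cells infected with ZIKV MR766, MOI = 0.5; after 24 h at 37 C, NS1 read by TR-FRET; data normalized to uninfected and infected controls.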

[6] = qHTS assay to identify small molecule inhibitors of chordoma cells - UCH-1 (AID 1259355); also: nearly all actives have a fitted effect of over 55% in size
How it was run: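 Screening used approved and investigational drugs in 15-point titration against 800 seeded cells per well. A fixed combination of auranofin with camptothecin, doxorubicin, rubitecan and topotecan followed compound addition, and growth was scored by CellTiter-Glo after 48hr.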

[7] = Identifying Small Molecule Inhibitors of Pancreatic Cancer Stem Cells (SN12C, Adherent) (AID 1259358); conditions: viability/growth inhibition;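 also: potency is read from the fitted curve at half-maximal effect; cell survival measured after 48 h of compound exposure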
How it was run: (§1)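 Monolayer and spheroid cultures are compared. Spheroids form over 14 days in stem cell medium on hydrogel-coated low-attachment plates, then are exposed to compound for 48 h before CellTiter-Glo luminescence.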

[8] = Identifying Small Molecule Inhibitors of Pancreatic Cancer Stem Cells (Panc1, Spheroid) (AID 1259359); conditions: Panc1 spheroid cancer stem cell viability;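 also: potency is read from the fitted curve at half-maximal effect; compound exposure lasted 48 h before reading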
How it was run: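 Luminescent ATP readout (CellTiter-Glo) quantifies surviving cells after a 48 h drug incubation. Normalization uses DMSO wells as no inhibition and media-only wells as full inhibition; bortezomib served as positive control.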

[9] = Identifying Small Molecule Inhibitors of Pancreatic Cancer Stem Cells (SN12C, Spheroid) (AID 1259360); conditions: SN12C spheroid viability; also: potency is read from the fitted curve at half-maximal effect
How it was run: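 Viability is scored by CellTiter-Glo luminescence 48 h after dosing, expressed as percent activity against vehicle and no-cell references. Spheroid formats rely on cells cultured 14 days in stem cell media beforehand.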

[10] = Identifying Small Molecule Inhibitors of Pancreatic Cancer Stem Cells (A278, Adherent) (AID 1259361);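 also: viability read after 48 h compound exposure; nearly all actives have a fitted effect of over 35% in size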
How it was run: as §1

[11] = P-glycoprotein substrates identified in KB-3-1 adenocarcinoma cell line, qHTS therapeutic library screen (AID 1346986); conditions: KB-3-1 parental cells viability, CellTiter-Glo, 72 h; at 44.5 µM (top of the series); also: nearly all actives have a fitted effect of over 60% in size
How it was run: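 Viability by CellTiter-Glo after 72 h compound exposure at 37 degree C, 5% CO2. Cytotoxic call: curve class -1.1 to -2.4, maximum response >50%, AC50 < 10 uM, compared across KB-3-1 and P-gp-overexpressing KB-8-5-11.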

[12] = qHTS profiling of the MIPE4 collection as inhibitors of Plasmodium falciparum (3D7) proliferation (AID 743344; call rule not given here); conditions: P. falciparum 3D7 in erythrocytes, SYBR Green DNA fluorescence, 72 h; at 28.5 µM (top of the series) unless noted
How it was run: (§2)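 Parasite DNA was quantified by SYBR Green I fluorescence (ex 485, em 535 nm) after overnight lysis in saponin/Triton buffer at room temperature. Cultures at 0.3% parasitemia and 2.5% hematocrit were first exposed to compound for 72 h at 37 C; signals were normalised to artemisinin (0.29 uM) and vehicle wells.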

[13] = qHTS profiling of the MIPE4 collection as inhibitors of Plasmodium falciparum (DD2) proliferation (AID 743345; call rule not given here); conditions: P. falciparum Dd2 in erythrocytes, SYBR Green DNA, 72 h; at 28.5 µM (top of the series) unless noted
How it was run: as §2

[14] = qHTS profiling of the MIPE4 collection as inhibitors of Plasmodium falciparum (DD2) proliferation (Rep 2) (AID 743346; call rule not given here); conditions: P. falciparum Dd2 in erythrocytes, SYBR Green DNA, 72 h; at 28.5 µM (top of the series) unless noted
How it was run: as §2

[15] = qHTS profiling of the MIPE4 collection as inhibitors of Plasmodium falciparum (HB3) proliferation (AID 743347; call rule not given here); conditions: P. falciparum HB3 in erythrocytes, SYBR Green DNA, 72 h; at 28.5 µM (top of the series) unless noted
How it was run: as §2

C[C@H]1C[C@H]2[C@@H]3CCC4=CC(=O)C=C[C@]4(C)[C@@]3(Cl)[C@@H](O)C[C@]2(C)[C@@]1(O)C(=O)CO
inactive: outcome [1] | outcome [2] | Potency [3] | Potency [4] | Potency [5]

C[C@]12C=CC(=O)C=C1[C@@H](F)C[C@@H]1[C@@H]2[C@@H](O)C[C@@]2(C)[C@H]1CC[C@]2(O)C(=O)CO
inactive: outcome [1] | outcome [2] | Potency [3] | Potency [4]

Cc1c(C(C)C)c(=O)n(-c2ccccc2)n1C
inactive: outcome [1] | outcome [2] | Potency [3] | Potency [4]

Cc1cc(O)c(C(C)C)cc1Cl
inactive: outcome [1] | outcome [2] | Potency [3] | Potency [4]

N[C@H](Cc1c[nH]c2ccccc12)C(=O)O
inactive: outcome [1] | outcome [2] | Potency [3]

COCc1c(C(C)C)nc(C(C)C)c(/C=C/[C@@H](O)C[C@@H](O)CC(=O)O)c1-c1ccc(F)cc1
inactive: outcome [1] | outcome [2] | Potency [3]
active: Potency [4] 0.731 µM

O=c1c(-c2ccccc2)c1-c1ccccc1
inactive: outcome [1] | outcome [2] | Potency [3]

CCCCC1=NC2(CCCC2)C(=O)N1Cc1ccc(-c2ccccc2-c2nn[nH]n2)cc1
inactive: outcome [1] | outcome [2] | Potency [6] | Potency [5]

CC(O)C(=O)O (stereo not given)
inactive: outcome [1] | outcome [2] | Potency [3] | Potency [4] | Potency [5]

COc1cccc2c1C(=O)c1c(O)c3c(c(O)c1C2=O)C[C@@](O)(C(=O)CO)C[C@@H]3O[C@H]1C[C@H](N)[C@H](O)[C@H](C)O1
inactive: outcome [1] | outcome [2] | Potency [3] | Potency [4]
active: Potency [7] 3.32 µM | Potency [8] 5.9 µM | Potency [9] 18.7 µM | IC50 (viability decrease) [10] 0.418 µM

CN(C)C(=S)SC(=S)N(C)C
inactive: outcome [1] | outcome [2] | Potency [3] | Potency [4]

NC(=O)C(=O)N/N=C/c1ccc([N+](=O)[O-])o1
inactive: outcome [1] | outcome [2] | Potency [3]

CC(=O)O[C@]1(C(C)=O)CC[C@H]2[C@@H]3C[C@H](C)C4=CC(=O)CC[C@]4(C)[C@H]3CC[C@@]21C
active: Potency [4] 10.3 µM
inactive: outcome [1] | outcome [2] | Potency [3] | outcome [11] | Potency [5]

C[C@@H]1C[C@H]2[C@@H]3C[C@H](F)C4=CC(=O)C(Cl)=C[C@]4(C)[C@@]3(F)[C@@H](O)C[C@]2(C)[C@@]1(O)C(=O)CO
inactive: outcome [1] | outcome [2] | Potency [3] | Potency [4] | Potency [5]

C[C@]12CCC(=O)C=C1CC[C@H]1[C@@H]3CC[C@](O)(C(=O)CO)[C@@]3(C)C[C@H](O)[C@@]12F
inactive: outcome [1] | outcome [2] | Potency [3] | Potency [4] | Potency [5]

Oc1cc(O)c2c(c1)O[C@H](c1ccc(O)c(O)c1)[C@H](O)C2
inactive: outcome [1] | outcome [2] | Potency [3] | Potency [4]

CCCCC(CC)CN=C(N)NC(N)=NCCCCCCN=C(N)NC(N)=NCC(CC)CCCC (stereo not given)
active: Potency [3] 25.9 µM
inactive: outcome [1] | outcome [2]

CC(C)COC(=O)c1ccc(N)cc1
inactive: outcome [1] | outcome [2] | Potency [3] | Potency [4] | Potency [5]

CC[C@@H](CO)NCCN[C@@H](CC)CO
98.8%: parasite growth, % of DMSO control [12]
106%: parasite growth remaining, % of DMSO control (lower = more inhibition) [13] | growth, % of control [15]
68.5%: parasite growth, % of control (lower = inhibition) [14]
inactive: outcome [1] | outcome [2] | Potency [6] | Potency [5]

OC[C@H]1O[C@@H](n2cnc3c(=S)nc[nH]c32)[C@H](O)[C@@H]1O
active: Potency [4] 1.84 µM
inactive: outcome [1] | outcome [2] | Potency [3]

Cc1cc(=O)n(-c2ccccc2)n1C
inactive: outcome [1] | outcome [2] | Potency [3] | Potency [4] | Potency [5]

CC(O)(P(=O)(O)O)P(=O)(O)O
inactive: outcome [1] | outcome [2] | Potency [3] | Potency [4] | Potency [5]

COc1cc2c(cc1OC)[C@@H]1CC(=O)[C@@H](CC(C)C)CN1CC2
inactive: outcome [1] | outcome [2] | Potency [3]

CC1(C)O[C@@H]2C[C@H]3[C@@H]4C[C@H](F)C5=CC(=O)C=C[C@]5(C)[C@H]4[C@@H](O)C[C@]3(C)[C@]2(C(=O)CO)O1
inactive: outcome [1] | outcome [2] | Potency [3] | Potency [4]

Cc1ncc(CSSCc2cnc(C)c(O)c2CO)c(CO)c1O
inactive: outcome [1] | outcome [2] | Potency [3] | Potency [4] | Potency [5]

CC(C)=CCC1C(=O)N(c2ccccc2)N(c2ccccc2)C1=O
inactive: outcome [1] | outcome [2] | Potency [3] | Potency [5]

NC(=NCCCCCCN=C(N)/N=C(\N)Nc1ccc(Cl)cc1)/N=C(\N)Nc1ccc(Cl)cc1
inactive: outcome [1] | outcome [2] | Potency [3] | Potency [5]

COc1cc(/C=C/C(=O)O[C@H]2CC[C@]34C[C@]35CC[C@]3(C)[C@@H]([C@H](C)CCC=C(C)C)CC[C@@]3(C)[C@@H]5CC[C@H]4C2(C)C)ccc1O
inactive: outcome [1] | outcome [2] | Potency [3] | Potency [4] | Potency [5]

CC[N+](CC)(CCNC(=O)C(=O)NCC[N+](CC)(CC)Cc1ccccc1Cl)Cc1ccccc1Cl
inactive: outcome [1] | outcome [2] | Potency [3] | Potency [4] | Potency [5]

CC(=O)OCC(=O)[C@@]1(OC(C)=O)[C@@H](C)C[C@H]2[C@@H]3C[C@H](F)C4=CC(=O)C=C[C@]4(C)[C@@]3(F)[C@@H](O)C[C@@]21C
inactive: outcome [1] | outcome [2] | Potency [3] | Potency [5]

CCN(CC)C(=O)/C(C#N)=C/c1cc(O)c(O)c([N+](=O)[O-])c1
inactive: outcome [1] | outcome [2] | Potency [3] | Potency [4] | Potency [5]

CC(=O)OCC(=O)[C@@]12N=C(C)O[C@@H]1C[C@H]1[C@@H]3CCC4=CC(=O)C=C[C@]4(C)[C@H]3[C@@H](O)C[C@@]12C
inactive: outcome [1] | outcome [2] | Potency [3] | Potency [4] | Potency [5]
